NadD inh: NadD (S. aureus) enzyme inhibition | inhibition, % at 20 µM | purified NadD enzyme, colorimetric absorbance read-out | 0.78% of 360,000 active; in the data active means inhibition above about 26%
pCIP destab: compounds decreasing mouse p/CIP protein stability; Q05BA5; F442A p/CIP-EGFP cells, EGFP fluorescence, 16 h; decrease of EGFP signal, % at 10 µM; 0.01% of 290,000 active;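 active means EGFP signal decrease of at least 30% at 10 µM or well 3 SD below plate mean, unless failing retest; inactive means the rest, including hits failing retest or dose response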
UBC9 SUMO inh: inhibitors of human SUMOylation (UBC9); 0.36% of 290,000 active; inhibition, % at 35 µM; P63279; HTRF SUMOylation assay, SAE1/SAE2 + UBC9, in vitro; in the data active means inhibition above about 50%, passing the limit was not always enough
PHOSPHO1 block: blocks human PHOSPHO1 phosphatase activity | Q8TCT1 | recombinant PHOSPHO1, absorbance phosphatase assay | inhibition, % at 13.3 µM | 1.1% of 290,000 active | AID 1565; in the data active means inhibition above about 60%
Each line names hits and unclear results; the compound was inactive in the other large screens. Sampled rows, rich in hits. Any-hit rate of the full collection: about 1.8%.

COC(=O)CCC(=O)NC(=S)Nc1sc(C)c(C)c1C(N)=O	none
CC1CN(C(c2ccco2)c2sc3ncnn3c2O)CC(C)O1 (centres undefined)	PHOSPHO1 block 100
Cc1cc2nn(-c3cccc4ccccc34)nc2cc1N	none
COc1ccc(S(=O)(=O)C(C#N)c2nc3ccccc3nc2N2CCCCC2)cc1 (centres undefined)	PHOSPHO1 block 100
S=c1[nH]nc(-c2cc(-c3ccccc3)n[nH]2)n1/N=C/c1cccc(Cl)c1	none (no result: UBC9 SUMO inh)
CSC1=NC2(CCCCC2)C2=C(CCCC2)N1	PHOSPHO1 block 101
COc1ccccc1Nc1nnc(SCC(=O)N2CCCC2=O)s1	PHOSPHO1 block 61
S=c1[nH]nc(-c2ccco2)n1-c1ccc(Cl)cc1	none
O=C(O)C1Nc2ccc(Br)cc2C2C=CCC12 (centres undefined)	NadD inh 31 (no result: PHOSPHO1 block)
FC(F)(F)c1cccc(-n2cccc2/C=N/n2cnnc2)c1	PHOSPHO1 block 94
S=c1[nH]nc(-c2cccc(Cl)c2)n1Cc1ccccc1	PHOSPHO1 block 69
COC(=O)c1ccc2c(c1)S(=O)(=O)NC(=NCc1ccco1)S2	PHOSPHO1 block 75
Cc1ccc(NC(=O)C2CC(=O)N(Cc3ccccc3)C2)nc1 (centres undefined)	none (no result: pCIP destab, UBC9 SUMO inh, PHOSPHO1 block)
Cc1ccc(OCc2nnc(SCC(=O)C(C)(C)C)n2Cc2ccco2)cc1	PHOSPHO1 block 61
S=c1[nH]nc(-c2ccccc2)n1/N=C/C=C/c1ccco1	none
Oc1c(Cl)cc(Cl)cc1/C=N/c1nc(-c2ccc(Cl)cc2)cs1	NadD inh 25
O=C(COc1ccc(F)cc1Br)N1CCN(S(=O)(=O)/C=C/c2ccccc2)CC1	PHOSPHO1 block 62
O=C(Nc1cccc(S(=O)(=O)N2CCCC2)c1)[C@@H]1O[C@H](CO)[C@@H](O)[C@H]1O	none (no result: pCIP destab, UBC9 SUMO inh, PHOSPHO1 block)
O=C(N/N=C/c1ccc(-c2ccc(S(=O)(=O)Nc3ncccn3)cc2)o1)c1cc2ccccc2cc1O	NadD inh 81.3 (no result: UBC9 SUMO inh)
COc1cc(SC)ccc1C(=O)NNC(=O)c1cc(C)oc1C	none (no result: pCIP destab, UBC9 SUMO inh, PHOSPHO1 block)
Cc1ccc(S(=O)(=O)N2CCCCC2)cc1NC(=O)Cn1c(=O)cnc2ccccc21	PHOSPHO1 block 60
O=C1Nc2cc(C(=O)NCCCN3CCCC3)ccc2S/C1=C\c1ccccc1	none
CCn1c(=O)cc(SCC(=O)N2CCN(c3ccccc3OC)CC2)c2ccccc21	PHOSPHO1 block 63
COc1ccc(S(=O)(=O)N2CCC(Nc3ccccc3Cl)CC2)cc1	PHOSPHO1 block 61.0
O=C(N=Nc1c(O)[nH]c2ccc(Br)cc12)c1cc(-c2cccc3ccccc23)n[nH]1	NadD inh 39
CCCCN1C(=O)C(=O)NC[C@@H]1CC1CCCCC1	none (no result: pCIP destab, UBC9 SUMO inh, PHOSPHO1 block)
COc1cc(/C=C/C(=O)NCC2CCCCC2)cc(OC)c1OC	none
NC(=O)N=Nc1c(O)[nH]c2ccc([N+](=O)[O-])cc12	none
COc1ccc(C(=O)OCC(=O)NCC2CCCCC2)cc1F	none (no result: pCIP destab, UBC9 SUMO inh, PHOSPHO1 block)
O=S(=O)(c1ccc2nc(-c3ccco3)c(-c3ccco3)nc2c1)N1CCOCC1	UBC9 SUMO inh 84, PHOSPHO1 block 65
CCOC(=O)c1c(C)[nH]c2cc(Br)c(O)cc12	none
CCn1c(-c2ccc(C)cc2)n[nH]c1=S	PHOSPHO1 block 100.3
O=C(C1=C[C@@H]2[C@H]3C(=O)N(c4cccc(Cl)c4)C(=O)[C@H]3[C@@H](C(=O)c3ccc(Cl)cc3)N2C=C1)c1ccccc1	NadD inh 56.7
COC(=O)C(NNc1ccccc1)(NC(=O)c1cccc(F)c1)C(F)(F)F (centres undefined)	PHOSPHO1 block 99.2
COc1ccccc1/C=C1\SC(=S)N(CCC(=O)N2CCN(C)CC2)C1=O	none
COC(=O)[C@@H](Cc1ccccc1)NC(=O)/C=C/[C@H]1O[C@@H](n2cnc3c(NC(=O)c4ccccc4)ncnc32)[C@H](O)[C@@H]1O	none (no result: pCIP destab, UBC9 SUMO inh, PHOSPHO1 block)
CNC(=O)c1c(N)sc2c1CCCCC2	PHOSPHO1 block 71.3 (no result: NadD inh)
COCCCn1c2nc3ccccc3nc2c2c(=O)n(Cc3ccc(Cl)cc3)cnc21	none
Cc1ccc(-n2c(N)c(C(=O)N3CCOCC3)sc2=S)cc1	PHOSPHO1 block 76
CCN(CC)c1ccc(NC(=O)c2nc3nc(C)cc(C(F)F)n3n2)cc1	PHOSPHO1 block 78.5
S=C(Nc1ccc(Oc2ccccc2)cc1)NC1CCCCCC1	none
COc1ccc(OC2(C)CCN(Cc3ccccc3OC(F)F)C2)cc1 (centres undefined)	none (no result: pCIP destab, UBC9 SUMO inh, PHOSPHO1 block)
CC1CCCCN1C(=S)NCCc1ccccc1 (centres undefined)	PHOSPHO1 block 88
CCCCn1c(-c2cccc(Br)c2)nc2cc3[nH]c(=O)c(C(C)C)nc3cc21	none
COc1ccc(/C=C/c2ccc3c(Br)ccc(O)c3n2)cc1	none
OC(CSc1nnnn1-c1ccccc1)Cn1c2ccccc2c2ccccc21 (centres undefined)	none (no result: pCIP destab, UBC9 SUMO inh, PHOSPHO1 block)
COCCn1c(=S)[nH]c2cc(C(=O)NC3CCCCC3C)ccc2c1=O (centres undefined)	none (no result: pCIP destab, UBC9 SUMO inh, PHOSPHO1 block)
CCOC(=O)CN1NC2(CCCC(C)C2)NC1=S (centres undefined)	PHOSPHO1 block 91
Cc1ccccc1S(=O)(=O)Cc1ccc(C(=O)NC2CCCCC2)o1	PHOSPHO1 block 65
CC(C)CN(C)Cc1c(C(=O)N2CCc3ccccc3C2)nc2ccc(Cl)cn12	none
COC(=O)c1ccccc1NC(=S)N(C)C	none
Cc1ccc2cccnc2c1NC(=S)NC(=O)c1ccccc1	PHOSPHO1 block 69
COc1ccc(-n2cnnc2SCC(=O)N2CCN(c3ccccc3)CC2)cc1	PHOSPHO1 block 92.7
COc1ccc(CCn2c(-c3ccc(Cl)cc3)n[nH]c2=S)cc1OC	none
Cn1c(SCC(=O)N/N=C/C=C\c2ccco2)nc2ccccc21	PHOSPHO1 block 73
CC(C)[C@H](NC(=O)N1c2ccccc2NC(=O)[C@@H]1C(C)C)C(=O)N[C@H](Cc1ccccc1)C(=O)O	PHOSPHO1 block 65
O=C1C=C(NCCN2CCOCC2)C(=O)c2cnccc21	UBC9 SUMO inh 84 (no result: NadD inh)
N#Cc1cc2c(=O)n3ccccc3nc2n(Cc2ccco2)c1=NC(=O)c1ccco1	UBC9 SUMO inh 51.9
COc1cccc(Oc2c(C)oc3c(CN4CCOCC4)c(O)ccc3c2=O)c1	none (no result: pCIP destab, UBC9 SUMO inh, PHOSPHO1 block)
NC(=O)c1c(N)sc2c1CCCCC2	PHOSPHO1 block 97.1
COc1cc(OC)c2c(c1)C(=O)c1cc(OC)cc(OC)c1C2=O	PHOSPHO1 block 107
COc1ccc(OC)c(C2CC(=O)N3CN(c4cccc(Cl)c4)CSC3=C2C#N)c1 (centres undefined)	PHOSPHO1 block 94
Cn1c(O)c(N=NC(=O)c2cc(-c3cccs3)nc3ccccc23)c2ccccc21	NadD inh 45
OC(C#Cc1ccccn1)c1cccs1 (centres undefined)	PHOSPHO1 block 60
